From PubChem BioAssay
rCAG binder: r(CAG) repeat RNA binding | AID 651821 | TO-PRO-1 dye displacement fluorescence | 370,000 tested, 1.3% active | inhibition, % at 3 µM;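 active = inhibition above the plate cutoff, the mean of all test compounds on that plate plus 3 SD, cut at about 35% in these data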;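 also: 0% = DMSO alone and 100% = 100 µM mitoxantrone as full dye displacement; higher means more dye released from RNA so lower well fluorescence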
Pemphigus Ab inh: human desmoglein-3 autoantibody binding inhibition. DSG3-coupled beads, scFv-anti-DSG3-GFP binding, flow cytometry; active compounds read low. AID 588358. binding (percent of control), % at 10 µM. 310,000 tested, 0.48% active;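 active = binding more than 3 SD below its plate's average and above zero; inconclusive = below that plate limit but binding exactly zero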;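 also: hits lower antibody fragment binding to DSG3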
ADAM17 inh: inhibits human ADAM17; recombinant ADAM17, EDANS/DABCYL FRET peptide cleavage; P78536; 370,000 tested, 0.83% active; inhibition, % at 6.95 µM;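 active = inhibition above the mean of compounds lying between control limits plus 3 SD, set per campaign, cut at about 8.5% in these data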;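 also: 0% = DMSO-only wells as the low control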
KLK7 zymogen act: activates the human kallikrein-7 zymogen. P49862. purified proKLK7, EDANS-DABCYL substrate fluorescence; 100% is mature enzyme control, 0% vehicle. activation, % at 7 µM. 370,000 tested, 0.9% active. AID 652039;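 active = activation above the mean of all tested compounds plus 3 SD, computed per campaign excluding outliers beyond control limits, cut at about 13% in these data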
MPTP block: permeability transition pore inhibition | inhibition, % at 10 µM | 360,000 tested, 1.4% active | isolated mouse mitochondria, Ca2+ swelling absorbance, 30 min | AID 602449;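 active = inhibition of 50% or more, scaled per plate between neutral and stimulator controls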;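 also: 0% = DMSO wells given calcium and 100% = 1 mM EGTA wells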
ADAM10 inh: inhibitors of human ADAM10; O14672; recombinant ADAM10, EDANS/DABCYL FRET peptide cleavage, 3 h; inhibition, % at 7 µM; 370,000 tested, 0.62% active; AID 720582;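 active = inhibition above a per-campaign cutoff equal to the mean of compounds falling between control-based bounds plus 3 SD, cut at about 20% in these data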;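 also: 0% = DMSO wells while the 100% control is not disclosed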
ADAM10 ctr: ADAM10 inhibition, counter-screen for ADAM17 exosite hits. shares compounds with ADAM17 inh. inhibition, % at 6.95 µM. 2,900 tested, 47% active. recombinant ADAM10, EDANS/DABCYL FRET peptide cleavage, 3 h. AID 743256;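 active = mean inhibition over the triplicate runs exceeds the activity threshold set in the earlier primary screen, cut at about 20% in these data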;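 also: 0% = DMSO wells and 100% = marimastat wells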
ADAM17 confirm: human ADAM17 inhibition, confirmation; AID 743257; shares compounds with ADAM17 inh; recombinant ADAM17, EDANS/DABCYL QFRET peptide cleavage; inhibition, % at 6.95 µM; 2,900 tested, 65% active;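 active = mean inhibition across replicates above the hit cutoff set in the primary screen, cut at about 8.5% in these data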;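 also: 0% = DMSO wells and 100% = marimastat wells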
Active calls of the source: *; ? = inconclusive; . = no result shown. Sampled rows, rich in hits. Any-hit rate of the full collection: about 4.7%.

SMILES | rCAG binder | Pemphigus Ab inh | ADAM17 inh | KLK7 zymogen act | MPTP block | ADAM10 inh | ADAM10 ctr | ADAM17 confirm
COc1cc(/C=C2/C(=N)N3C(=NC2=O)SN=C3S(C)(=O)=O)ccc1OS(=O)(=O)c1ccc(C)cc1 | 32 | 123 | -10 | 0 | -3 | -18 | . | .
COC(=O)C1=C(C)N(Cc2cccc(C(F)(F)F)c2)C(=NCc2ccc(C(F)(F)F)cc2)NC1c1ccc(C(F)(F)F)cc1 (stereo not given) | 3 | . | 5 | 0 | . | 10 | . | .
COc1cccc(NC(=O)c2ccccc2-c2nc(-c3cccc(C)c3)no2)c1 | 5 | 96 | 9.6* | 0 | 2 | 25* | 26* | 15*
Nc1[nH]c(C(=O)c2ccc(Br)cc2)c(-c2ccc(Cl)cc2[N+](=O)[O-])c1C(=O)NCCc1c[nH]c2ccccc12 | 20 | . | 9.3* | 0 | . | 5 | 15 | 14*
CCOC(=O)C1=C(c2ccccc2)NC(=S)NC1c1cc([N+](=O)[O-])ccc1OC (stereo not given) | 13 | 103 | 9.2* | 0 | -2 | 12 | 10 | 6
Cc1ccc(CNC(=O)C(=O)NCC2OCCCN2S(=O)(=O)c2cccs2)cc1 (stereo not given) | 7 | 118 | 11* | 1 | 0 | 4 | -2 | 0
C[C@@H]1CN([C@H](C)CO)C(=O)c2cc(NC(=O)Cc3ccccc3)ccc2O[C@H]1CN(C)Cc1ccc(Oc2ccccc2)cc1 | 11 | 112 | 9.2* | 1 | 0 | 19 | 28* | 19*
CCOc1cc(/C=C2\SC(=S)N(Nc3ccccc3)C2=O)ccc1O | 30 | 96 | 9.5* | 0 | 7 | 17 | 31* | 14*
Cc1[nH]c2ccccc2c1CC(=O)Nc1ccc(Nc2ccncc2)cc1 | 9 | . | -2 | 1 | . | -2 | . | .
CC(NC(C)c1ccccc1Cl)C(=O)Nc1cccc(S(=O)(=O)N2CCCCC2)c1 (stereo not given) | 0 | . | 11* | 1 | 0 | 3 | 16 | 10*
Cc1ccc([C@H]2C[C@@H](O)[C@H](n3cc(-c4ccc(F)cc4)nn3)CN2C(=O)C2CCCCC2)cc1 | 6 | . | 10* | 1 | 0 | 12 | 29* | 15*
Cc1cn(CCC(=O)Nc2ccccc2N2CCOCC2)c2ccccc12 | -1 | . | 8.9* | 0 | 1 | 9 | 25* | 12*
COc1ccc(CN2CCC(CNC(=O)NC3CCC(C)CC3)CC2)cc1 (stereo not given) | 2 | . | 2 | 0 | . | -8 | . | .
CC(C)Sc1ccccc1C(=O)Nc1ccc2c(c1)n(C)c(=O)n2C | -2 | 98 | 1 | 0 | 2 | 5 | . | .
O=C(CCCc1c[nH]c2ccccc12)Nc1ccc2ccccc2c1 | 9 | 118 | 10* | 0 | 3 | 8 | 1 | 4
CCOC(=O)CNC(=O)CSc1nc2ccccc2c(=O)n1-c1ccc(Cl)cc1 | 0 | . | -2 | 1 | . | -4 | . | .
CCN1CCCCC(NC(=O)Cc2ccccc2)C1=O (stereo not given) | -1 | . | -6 | 0 | . | -6 | . | .
Cc1cc(C)nc(NC(=O)C(c2ccccc2)c2ccccc2)n1 | -3 | 106 | 8.7* | 0 | 1 | -4 | -6 | 3
O=C(NCC1CC1)c1ccc(Nc2nc3ccc(Br)cc3[nH]2)cc1 | 11 | 106 | -19 | 0 | 29 | -60 | . | .
Clc1ccc(C2[C@H]3CN(Cc4ccc(-c5ccccc5)cc4)[C@H](c4ccccc4)C34CC2(c2ccccc2)C4)cn1 (stereo not given in full) | 11 | . | 1 | 0 | . | 3 | . | .
C=CC[C@H](CC(=O)N[C@H](CO)Cc1ccccc1)C(=O)N[C@H](COC(=O)[C@H](CC=C)CC(=O)OC(C)(C)C)Cc1c[nH]c2ccccc12 | -3 | 105 | 11* | 0 | -1 | 18 | 26* | 13*
Cc1cc(=O)n(Cc2ccc(OC(C)C)cc2)c(=S)[nH]1 | -2 | 96 | 10* | 0 | 0 | 7 | 14 | 9.9*
O=C(NNC(=S)NCc1ccccc1)c1cccc([N+](=O)[O-])c1 | 16 | 108 | 13* | 0 | 1 | 16 | 12 | 8
OCCOCCn1c(C2CCCN2c2nc(-c3ccc(F)cc3)cs2)nc2cc(C(F)(F)F)ccc21 (stereo not given) | 11 | 104 | 9.9* | 0 | -1 | 12 | 7 | 7
Clc1ccc(C2=C3CCCCn4c(-c5ccccc5)c[n+](c43)C2)cc1 | 5 | 109 | -4 | -11 | 6 | -23 | . | .
SMILES | rCAG binder | Pemphigus Ab inh | ADAM17 inh | KLK7 zymogen act | MPTP block | ADAM10 inh | ADAM10 ctr | ADAM17 confirm
Cc1nnsc1NC(=O)OCc1ccc(Cl)cc1Cl | 5 | 108 | 10* | 0 | 8 | 12 | 6 | 1
COc1ccc([C@@H]2CC=C(C(=O)O)[C@H](c3ccccc3F)N2S(=O)(=O)c2ccc(C)cc2)cc1OC | 32 | 90 | -4 | 0 | -2 | -8 | . | .
NC(=O)c1ncn([C@@H]2O[C@H](CNCc3c(OCc4ccccc4F)ccc4ccccc34)[C@@H](O)[C@H]2O)n1 | -1 | 98 | -1 | 0 | 0 | -18 | . | .
CCC(=O)Nc1nnc(C)s1 | 5 | 104 | 12* | 0 | -1 | 6 | -1 | 6
N#Cc1cccc(NC(=O)Cn2cnc(S(=O)(=O)N3CCCCC3)c2)c1 | 0 | 102 | -3 | 0 | 1 | -5 | . | .
C[C@@H]1CN([C@H](C)CO)C(=O)c2cc(NC(=O)Cc3cn(C)c4ccccc34)ccc2O[C@H]1CN(C)C(=O)Nc1ccc2c(c1)OCO2 | 8 | 100 | 14* | 0 | -1 | 18 | 5 | 5
CC(C)(C)N(Cc1ccccc1)C(=O)CSc1nc2ccccc2c(=O)[nH]1 | 4 | 107 | 9.0* | 1 | -1 | 16 | 10 | 6
COc1ccc(N=Cc2c(C)[nH][nH]c2=O)cc1 | 5 | 84 | 8.8* | 0 | 2 | 7 | 13 | 7
Cc1ccc(C2c3c(n[nH]c3C(C)C)C(=O)N2c2ccccc2)cc1 (stereo not given) | 2 | . | 5 | 0 | . | -15 | . | .
COc1ccccc1/C=C/C1C(C(=O)OCC(C)C)=C(C)N=C2SCCC(=O)N21 (stereo not given) | 1 | 101 | 11* | -1 | 1 | 15 | 20 | 12*
Cc1cccc(NC(=O)CNC(=O)[C@H](CCc2ccccc2)NC(=O)[C@H]2O[C@@H](n3cnc4c(N)ncnc43)[C@H](O)[C@@H]2O)c1C | 8 | . | 1 | 1 | . | -10 | . | .
CN(c1ccccc1)S(=O)(=O)c1cccc(C(=O)Nc2nccs2)c1 | 2 | 102 | -2 | 0 | -3 | -1 | . | .
